Among the data in PubChem BioAssay (NCI) are growth values, retold here.

Structures are written as SMILES. Several values for one entry are separate records, joined by “and”; a condition that tells them apart may be missing. Equal values may be shown once. Compounds without any hit were thinned out: in the full panel of roughly 83,000, 20% have a hit.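 A percent growth of 40 corresponds to 60% growth inhibition; 0 means no net growth; -100 means all cells died. Active threshold: below 10.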 Unmarked numbers belong to inactive results. Activity calls are given as the source filed them.

The test deals with MDA-MB-468 breast. In words: NCI-60 one-dose screen, 48 h (100 = growth as untreated, 0 = no growth, -100 = all killed). As to conditions: 10 µM unless noted.
As to `CCOC(=O)c1c(C)[nH]c2ccc(O)cc12`, the growth was 102%.
On to `CCOC(=O)C(Cc1ccccc1)(C(=O)OCC)C(Br)C(=O)c1ccccc1` (stereo not given), for which the growth is -9.41% (active).
For the compound `Clc1nc(-c2ccccn2)nc2sc3c(c12)CCCCCC3`, the growth is -84.3% (active).
Then `COc1ccc(CN2c3ccccc3Sc3ccccc32)cc1O`, with 9.33% (active); and `CCN1C(=O)/C(=C/N2N=C(c3ccc(Cl)cc3)CC2c2ccc(OC)cc2)SC1=S` (stereo not given), with 93.3%; and `CCCCn1c(C(=O)c2c[nH]c3ccccc23)n[nH]c1=S`, with 109%.
On to `Cc1cc(=O)oc2c1ccc1oc(C#N)c(C)c12`, for which the growth was 114%.
Take `CS(CCCCN=C=S)=NC(=O)c1c(F)c(F)c(F)c(F)c1F` (stereo not given): the growth was 30.1%.
Then `Nc1c(C(=O)Nc2ccccc2Cl)sc2nc3c(cc12)C(O)CCC3` (stereo not given), with 25.7%; and `CCCCCCc1nc2nc(Cl)c(Cl)nc2[nH]1`, with 31.1%; and `O=C(Nc1cccc(Cl)c1)Nc1nc2cc([N+](=O)[O-])ccc2o1`, with 53.4%.
For the compound `O=C1C=CC(=O)C2=C1CCCC2`, the growth is 61.5%.
Consider `COc1ccc(-c2nn(-c3ccc(NC(=O)Nc4ccc(Cl)c(Cl)c4)cc3)cc2-c2ccncc2)cc1Cl`, for which the growth was -33.2% (active).
Regarding `CCCCCCNc1nc(N2CCOCC2)c2[nH]c(NCCCCCC)nc2n1`, the growth is -76.7% (active).
Regarding `COc1ccc(/C=N/Nc2cc(=O)[nH]c3ccc(C)cc23)cc1`, the growth was 101%.
The same measure for `CC(C)Cn1c2c(c(=S)[nH]c1=O)CCC2`: 112%; for `CCOC(=O)CNN`: 95.7%; for `COc1cc2cc3c(nc2cc1OC)CCN3Cc1ccc(NC(=O)c2ccc(Cl)c(C(F)(F)F)c2)cc1`: 12.9%.
In the case of `CN1C(=O)C(N=Nc2ccc([N+](=O)[O-])cc2)SC1=S` (stereo not given), the growth is 84.6% and 85.1%.
With `COc1cc(OC)c(/C=C/C(=O)c2c(O)cc(OC)c(C3CCN(C)CC3)c2OC)c(OC)c1`, the growth is -91.1% (active).
For the compound `O=C(Cc1ccc(/C=C/C(=O)c2ncc[nH]2)cc1)Nc1cc(F)c(F)c(F)c1`, the growth is 8.95% (active).
In the case of `O=C1CCc2c(sc3[nH]c(=S)n(Cc4ccc(Cl)cc4)c(=O)c23)C1`, the growth was -18.7% (active).
For `[2H]C([2H])([2H])Oc1ccc(/C=C/C(=O)/C=C(/C=C/c2ccc(OC([2H])([2H])[2H])c(OC([2H])([2H])[2H])c2OC([2H])([2H])[2H])OB(F)F)c(OC([2H])([2H])[2H])c1OC([2H])([2H])[2H]`, the growth was 65%.
Consider `Cc1ccc(NC2=CC(=O)C(=O)c3ccccc32)cc1`, for which the growth is -12.4% (active).
Then `NCCOc1ncccc1/C=C1\c2ccccc2-c2ccc([N+](=O)[O-])cc21`, with -39.2% (active).
`COc1cc(CNC(=O)CCCCC[P+](c2ccccc2)(c2ccccc2)c2ccccc2)c(OC)c2c1OCO2`: the growth was 6.74% (active).
For the compound `N#CC(C#N)=NO`, the growth is 93.2%.
As to `CCCCCCCCCCCCCC1=NC(C)(C)CN1C(C)C`, the growth was -61.4% (active).
In the case of `c1ccc2c(c1)oc1c3c(ccc12)NCCC3`, the growth was -51.5% (active).
On to `COc1ccc(CCNC2=CC(=O)CCC2)cc1OC`, for which the growth is 109%.
In the case of `C[N+](C)(CCCCCC[N+](C)(C)C1c2ccccc2-c2ccccc21)C1c2ccccc2-c2ccccc21`, the growth was 107%.
Regarding `COc1ccc(C(=O)c2no[n+]([O-])c2C(=O)c2ccc(OC)cc2)cc1`, the growth is -88.4% (active).
Regarding `COc1ccc(/C=C/c2nc(N3CCOCC3)c3cc(F)c(F)cc3n2)cc1OC`, the growth is -6.96% (active).
As to `C#CCOc1cccc(-c2nc(N)nc(Nc3ccccc3SSc3ccccc3Nc3nc(N)nc(-c4cccc(OCC#C)c4)n3)n2)c1`, the growth is 73%.
With `ClCC#CCSc1ncnc2c1ncn2CC#CCCl`, the growth is -57.2% (active).
Turning to `C[C@H]1[C@H](C)CC[C@]2(C(=O)OCCCC[P+](c3ccccc3)(c3ccccc3)c3ccccc3)CC[C@]3(C)C(=CC[C@@H]4[C@@]5(C)CC[C@H](OC(=O)C(Cl)Cl)C(C)(C)[C@@H]5CC[C@]43C)[C@H]12`, the growth is -70.3% (active).
Take `C#CCOc1c(OC)cc(C(=O)/C(C)=C/c2cccc(N=[N+]=[N-])c2)cc1OC`: the growth was 24.2%.
With `CC(Cc1cccc(C(F)(F)F)c1)NCCOC(=O)c1ccccc1` (stereo not given), the growth was 107%.
Turning to `C[C@@H](C(=O)O)c1ccc2c3cc(Cl)ccc3n(Cc3cc(=O)oc4ccc(Cl)cc34)c2c1`, the growth was 113%.
The same measure for `Cc1ccc(/C=C/C(=O)C(=O)/C=C/c2ccc(C)cc2)cc1`: 110%.
